# Test results as given in the supplement of paper PMC6555819.
# Legend:
# Assay in all cases: PBM binding z-score (relative to random genomic background probes); higher = stronger binding; sequences stand for … in GC…GCGATTGACAGCGTAGAATGAAGG
# [1] = system: FXR:RXRa (NR concentration 270 nM, RXRa partner concentration 90 nM)
# Method in brief: (§1)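 Ligand-free nuclear receptor dimers were applied to custom Agilent 4×180K protein-binding microarrays whose double-stranded probes carried direct-repeat seeds, single-nucleotide variants, half-site ablations and random human genomic background sequences in 34-nt variable regions. Incubation lasted 1 h. Binding z-scores were computed against the random background probes from regression-normalized fluorescence.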
# [2] = system: LXRa:RXRa (NR concentration 270 nM, RXRa partner concentration 90 nM)
# Method in brief: as §1
# [3] = system: LXRa homodimer (NR concentration 270 nM)
# Method in brief: as §1
# [4] = system: LXRb:RXRa (NR concentration 270 nM, RXRa partner concentration 90 nM)
# Method in brief: as §1
# [5] = system: LXRb homodimer (NR concentration 270 nM)
# Method in brief: as §1
# [6] = system: PPARa:RXRa (NR concentration 270 nM, RXRa partner concentration 90 nM)
# Method in brief: as §1
# [7] = system: PPARg:RXRa (NR concentration 180 nM, RXRa partner concentration 90 nM)
# Method in brief: as §1
# [8] = system: PPARg:RXRa 270nM:90nM, anti-RXR (NR concentration 270 nM, RXRa partner concentration 90 nM)
# Method in brief: as §1
# [9] = system: PPARg:RXRa 30nM:10nM, anti-RXR (NR concentration 30 nM, RXRa partner concentration 10 nM)
# Method in brief: as §1
# [10] = system: PPARg:RXRa 90nM:30nM, anti-RXR (NR concentration 90 nM, RXRa partner concentration 30 nM)
# Method in brief: as §1
sequence,measurement,setting,value
ACTATTAGTTGACTTAGGGGAACCGATACGACGC,PBM binding z-score,[1],0.255
same,PBM binding z-score,[2],0.123
same,PBM binding z-score,[3],0.277
same,PBM binding z-score,[4],0.421
same,PBM binding z-score,[5],1.27
same,PBM binding z-score,[6],0.0304
same,PBM binding z-score,[7],0.951
same,PBM binding z-score,[8],0.244
same,PBM binding z-score,[9],0.351
same,PBM binding z-score,[10],0.326
TATCGGAGGACACGAAAGGTCAGAGCTCGACATC,PBM binding z-score,[1],3.35
same,PBM binding z-score,[2],4.54
same,PBM binding z-score,[3],4.27
same,PBM binding z-score,[4],3.43
same,PBM binding z-score,[5],0.855
same,PBM binding z-score,[6],3.93
same,PBM binding z-score,[7],2.18
same,PBM binding z-score,[8],2.81
same,PBM binding z-score,[9],1.03
same,PBM binding z-score,[10],2.13
GCGACTGGGGCATCAGAAGGTTACCATAACTTAA,PBM binding z-score,[1],-0.0561
same,PBM binding z-score,[2],0.0873
same,PBM binding z-score,[3],-0.311
same,PBM binding z-score,[4],1.22
same,PBM binding z-score,[5],-0.607
same,PBM binding z-score,[6],1.65
same,PBM binding z-score,[7],1.43
same,PBM binding z-score,[8],1.22
same,PBM binding z-score,[9],-0.0101
same,PBM binding z-score,[10],0.461
AGTCAAAGTTCACTACGTAACGTAAGATTCAGCT,PBM binding z-score,[1],5.22
same,PBM binding z-score,[2],4.81
same,PBM binding z-score,[3],2.75
same,PBM binding z-score,[4],3.23
same,PBM binding z-score,[5],1.32
same,PBM binding z-score,[6],3.94
same,PBM binding z-score,[7],5.52
same,PBM binding z-score,[8],5.28
same,PBM binding z-score,[9],2.81
same,PBM binding z-score,[10],4.64
ATATATAGGTTACATCCGGGTCATTCAGGCTATG,PBM binding z-score,[1],3.03
same,PBM binding z-score,[2],5.06
same,PBM binding z-score,[3],2.32
same,PBM binding z-score,[4],3.45
same,PBM binding z-score,[5],1.23
same,PBM binding z-score,[6],4.67
same,PBM binding z-score,[7],6.17
same,PBM binding z-score,[8],5.45
same,PBM binding z-score,[9],2.59
same,PBM binding z-score,[10],4.8
TCTAGTTGGTCACGGAGGCCACACACGACGGGTA,PBM binding z-score,[1],0.758
same,PBM binding z-score,[2],0.488
same,PBM binding z-score,[3],-0.0408
same,PBM binding z-score,[4],-0.0226
same,PBM binding z-score,[5],-0.0385
same,PBM binding z-score,[6],1.02
same,PBM binding z-score,[7],1.19
same,PBM binding z-score,[8],1.94
same,PBM binding z-score,[9],3.1
same,PBM binding z-score,[10],2.46
ATATGTAGGTTAGCTGGGGTGATTCAGACTAGGC,PBM binding z-score,[1],2.08
same,PBM binding z-score,[2],0.979
same,PBM binding z-score,[3],0.289
same,PBM binding z-score,[4],1.32
same,PBM binding z-score,[5],0.553
same,PBM binding z-score,[6],2.85
same,PBM binding z-score,[7],3.26
same,PBM binding z-score,[8],2.89
same,PBM binding z-score,[9],0.853
same,PBM binding z-score,[10],1.94
TAGCCTAGGTCATGTGGGCCAGTATAGTGTCGGC,PBM binding z-score,[1],4.35
same,PBM binding z-score,[2],2.97
same,PBM binding z-score,[3],0.553
same,PBM binding z-score,[4],1.85
same,PBM binding z-score,[5],0.185
same,PBM binding z-score,[6],3.53
same,PBM binding z-score,[7],2.11
same,PBM binding z-score,[8],2.75
same,PBM binding z-score,[9],0.388
same,PBM binding z-score,[10],1.46
CCTGCTAGGTCATGGTCACCTAATCTACAGTATG,PBM binding z-score,[1],3.67
same,PBM binding z-score,[2],2.86
same,PBM binding z-score,[3],0.345
same,PBM binding z-score,[4],2.19
same,PBM binding z-score,[5],-0.376
same,PBM binding z-score,[6],3.56
same,PBM binding z-score,[7],3.28
same,PBM binding z-score,[8],3.54
same,PBM binding z-score,[9],1.07
same,PBM binding z-score,[10],2.72
CCTACTGGGCCTAAAAGGTCATTGATGCCGATAA,PBM binding z-score,[1],4.02
same,PBM binding z-score,[2],4.65
same,PBM binding z-score,[3],4.1
same,PBM binding z-score,[4],4.61
same,PBM binding z-score,[5],0.491
same,PBM binding z-score,[6],4.78
same,PBM binding z-score,[7],1.7
same,PBM binding z-score,[8],3.24
same,PBM binding z-score,[9],0.898
same,PBM binding z-score,[10],2.38
AGAATGAGGTTATTCAGATCAGGGAATTGCGGTC,PBM binding z-score,[1],2.47
same,PBM binding z-score,[2],1.98
same,PBM binding z-score,[3],0.596
same,PBM binding z-score,[4],1.51
same,PBM binding z-score,[5],0.0526
same,PBM binding z-score,[6],3.31
same,PBM binding z-score,[7],1.58
same,PBM binding z-score,[8],1.96
same,PBM binding z-score,[9],0.851
same,PBM binding z-score,[10],1.27
TCTATTAGTTGATTAGGGCCACCGAAACAGCGGA,PBM binding z-score,[1],0.951
same,PBM binding z-score,[2],0.434
same,PBM binding z-score,[3],0.125
same,PBM binding z-score,[4],0.653
same,PBM binding z-score,[5],0.614
same,PBM binding z-score,[6],0.786
same,PBM binding z-score,[7],-0.0833
same,PBM binding z-score,[8],1.9
same,PBM binding z-score,[9],3.63
same,PBM binding z-score,[10],2.7
TAGCCTAGGTCACTCAGGGGCCAGTATAGAAAGC,PBM binding z-score,[1],3.32
same,PBM binding z-score,[2],2.18
same,PBM binding z-score,[3],-0.258
same,PBM binding z-score,[4],2
same,PBM binding z-score,[5],-0.123
same,PBM binding z-score,[6],3.18
same,PBM binding z-score,[7],2.64
same,PBM binding z-score,[8],2.29
same,PBM binding z-score,[9],0.26
same,PBM binding z-score,[10],1.24
TCTCGGAGGACACGAAAGTCAGAGCTTTCCAGAG,PBM binding z-score,[1],0.434
same,PBM binding z-score,[2],-0.603
same,PBM binding z-score,[3],-0.708
same,PBM binding z-score,[4],-0.456
same,PBM binding z-score,[5],-1.24
same,PBM binding z-score,[6],0.0493
same,PBM binding z-score,[7],-0.000671
same,PBM binding z-score,[8],0.487
same,PBM binding z-score,[9],2.23
same,PBM binding z-score,[10],1.24
AGAATGAGGTTATACGTAGATCAGGGAGGAAAGT,PBM binding z-score,[1],2.22
same,PBM binding z-score,[2],1.64
same,PBM binding z-score,[3],0.0751
same,PBM binding z-score,[4],1.53
same,PBM binding z-score,[5],0.198
same,PBM binding z-score,[6],3.09
same,PBM binding z-score,[7],1.85
same,PBM binding z-score,[8],2.09
same,PBM binding z-score,[9],0.848
same,PBM binding z-score,[10],1.57
CGCCCAAGGTCAAGGTCAGTGAAAGAGACTCGAA,PBM binding z-score,[1],7.66
same,PBM binding z-score,[2],5.71
same,PBM binding z-score,[3],1.02
same,PBM binding z-score,[4],4.47
same,PBM binding z-score,[5],1.05
same,PBM binding z-score,[6],5.96
same,PBM binding z-score,[7],6.1
same,PBM binding z-score,[8],5.9
same,PBM binding z-score,[9],2.41
same,PBM binding z-score,[10],4.9
ATATGTAGGGTAAGGGTCATTCAGGTTGGTTCGC,PBM binding z-score,[1],4.75
same,PBM binding z-score,[2],4.47
same,PBM binding z-score,[3],2.94
same,PBM binding z-score,[4],4.47
same,PBM binding z-score,[5],3.06
same,PBM binding z-score,[6],6.52
same,PBM binding z-score,[7],11.9
same,PBM binding z-score,[8],10.3
same,PBM binding z-score,[9],11.2
same,PBM binding z-score,[10],12
ATCTCTAGGTAAAACTTCAGTGAATCCCGAGGAT,PBM binding z-score,[1],0.0366
same,PBM binding z-score,[2],0.047
same,PBM binding z-score,[3],-0.183
same,PBM binding z-score,[4],-0.182
same,PBM binding z-score,[5],0.628
same,PBM binding z-score,[6],0.249
same,PBM binding z-score,[7],0.323
same,PBM binding z-score,[8],0.56
same,PBM binding z-score,[9],0.176
same,PBM binding z-score,[10],0.539
TCATATAGGTAAAAGGTTAAAGTCGGTGTGGTAA,PBM binding z-score,[1],3.06
same,PBM binding z-score,[2],3.43
same,PBM binding z-score,[3],1.29
same,PBM binding z-score,[4],3.39
same,PBM binding z-score,[5],0.553
same,PBM binding z-score,[6],5.77
same,PBM binding z-score,[7],10.2
same,PBM binding z-score,[8],8.8
same,PBM binding z-score,[9],9.29
same,PBM binding z-score,[10],9.7
TTACCAAGGTGAAAGGTCTTTGATGCACGCCTTG,PBM binding z-score,[1],1.27
same,PBM binding z-score,[2],1.01
same,PBM binding z-score,[3],-0.494
same,PBM binding z-score,[4],1.07
same,PBM binding z-score,[5],-0.549
same,PBM binding z-score,[6],3.54
same,PBM binding z-score,[7],5.56
same,PBM binding z-score,[8],6.21
same,PBM binding z-score,[9],4.99
same,PBM binding z-score,[10],6.07
TCATATAGGTAATACAGGTCAAAGTCGGCATCTA,PBM binding z-score,[1],3.34
same,PBM binding z-score,[2],5.45
same,PBM binding z-score,[3],7.33
same,PBM binding z-score,[4],4.42
same,PBM binding z-score,[5],1.69
same,PBM binding z-score,[6],4.33
same,PBM binding z-score,[7],3.55
same,PBM binding z-score,[8],4.08
same,PBM binding z-score,[9],4.34
same,PBM binding z-score,[10],4.27
CCTTACGGCTCACTCCAGGTTATAGCATCGGAGT,PBM binding z-score,[1],0.29
same,PBM binding z-score,[2],0.942
same,PBM binding z-score,[3],1.31
same,PBM binding z-score,[4],0.0567
same,PBM binding z-score,[5],0.303
same,PBM binding z-score,[6],-0.0224
same,PBM binding z-score,[7],0.265
same,PBM binding z-score,[8],-0.277
same,PBM binding z-score,[9],0.181
same,PBM binding z-score,[10],-0.238
TGTCAAAGTTCAAAGGTAATGTAAGTATCCACAC,PBM binding z-score,[1],7.19
same,PBM binding z-score,[2],6.2
same,PBM binding z-score,[3],4.51
same,PBM binding z-score,[4],4.31
same,PBM binding z-score,[5],1.91
same,PBM binding z-score,[6],5.66
same,PBM binding z-score,[7],8.55
same,PBM binding z-score,[8],7.39
same,PBM binding z-score,[9],5.63
same,PBM binding z-score,[10],7.6
CAAACTAGGTCTCCGGAAGGTCAAAGTCCGCATG,PBM binding z-score,[1],2.65
same,PBM binding z-score,[2],3.15
same,PBM binding z-score,[3],2.79
same,PBM binding z-score,[4],3.25
same,PBM binding z-score,[5],0.445
same,PBM binding z-score,[6],3.75
same,PBM binding z-score,[7],2.85
same,PBM binding z-score,[8],3.29
same,PBM binding z-score,[9],0.811
same,PBM binding z-score,[10],2.34
